Data taken from ChEMBL document CHEMBL3988442, “University of Dundee, Small-Polar-MMV Screening Library” (2021).
Screen size: about 48,000 compounds; about 13,000 (27%) showed an effect of 50% or more. This is one part of the list.

tested on: Wolbachia pipientis; experiment: Anti-Wolbachia Cell-Based Screen; format: functional; parameters: scale not given: in the data most compounds retested in dose-response had high values; conditions: 5 µM

Row | Structure (SMILES) | Percent Effect [%]
1 | CCN(Cc1c(F)cccc1Cl)c1cc(C2CCNCC2)nc(C)n1 | 117.3
2 | CC(=O)N1CCN([C@@H]2CC[C@@H](NC(=O)c3ccc(C)nc3)[C@H]2O)CC1 | 126.1
3 | CC(C)NC(=O)NC[C@H]1OC[C@@H](NCc2cccs2)[C@@H]1O | 11.97
4 | COc1cccc(CN(C)C(=O)CCC(=O)c2ccccc2)c1OC | -10.25
5 | COc1ccc(CNC(C)c2cn[nH]c2C)cc1 (stereo not drawn) | 2.524
6 | O=C(c1cccc(F)c1F)N1CCn2c(nnc2C(F)(F)F)C1 | -8.426
7 | CNc1cc(N2CCC(O)(CNC(=O)c3ccc(C)nc3)C2)ncn1 (stereo not drawn) | 87.58
8 | Cc1csc(CN(C)CCCOc2cccc(C#N)c2)n1 | 1.685
9 | O=S1(=O)C[C@@H]2[C@H](C1)N(S(=O)(=O)N1CCCC1)CCN2Cc1ccccc1 | -24.95
10 | O=C(Cc1ccsc1)N1CCc2ccc(=O)n(CC3CC3)c2CC1 | -8.117
11 | CC(C)c1nccn1-c1cccc(C2CCCN(C3CCCC3)C2)n1 (stereo not drawn) | 0.08562
12 | O=C(NCc1ccccc1CN1CCOCC1)Nc1nncs1 | 33.23
13 | CC(C)NC(=O)N1CCC2(CC1)NC(=O)CC2c1ccncc1.O=C(O)C(F)(F)F (stereo not drawn) | -5.587
14 | N#Cc1cc(NC(=O)c2cc[nH]n2)ccc1N1CCC(O)CC1 | -7.892
15 | CC(C)Nc1cccc(C(=O)NCC(O)c2cccc(F)c2)c1 (stereo not drawn) | -13.04
16 | CCN(c1ccc(C(=O)N2CCCC2c2cnn(C)c2)cn1)C(C)C (stereo not drawn) | 103.8
17 | CCN(CC)Cc1ccc(C(=O)N2CCN(CC(C)O)CC2)cc1 (stereo not drawn) | -1.675
18 | COc1ccccc1Oc1ncccc1CNC(=O)[C@@H](C)NC(C)=O | -4.174
19 | CC(C)(C)c1nnc2n1C(C(=O)N1CCN(c3ncccn3)CC1)CC2 (stereo not drawn) | 115.5
20 | COc1ccnc(N2CCN(C(=O)c3csnn3)CC2)n1 | -4.272
21 | CC(C)N1CCCCC1CCn1cnc2cc(C(F)(F)F)ccc2c1=O (stereo not drawn) | 86.9
22 | COc1cccc2c1OCC(C(=O)N1CCC(N3CCOC3=O)CC1)C2 (stereo not drawn) | -3.402
23 | O=C(CCn1cncn1)N1C[C@H]2CC[C@@H]1CN(Cc1ccncc1)C2 | 5.769
24 | CCc1nc(CC)n(CC(=O)N(C)Cc2ccc(F)cc2)n1 | -4.811
25 | CCOc1ccc(C(=O)N2CCCC(n3ccnc3C)C2)cc1OC (stereo not drawn) | 91.57
26 | OC1CCCOC12CCN(c1ncccn1)CC2 (stereo not drawn) | 8.98
27 | Nc1cc2c(nn1)CCN(C(=O)c1ccccc1Oc1cccnc1)C2 | -10.76

Row | Structure (SMILES) | Percent Effect [%]
28 | Nc1nc2c(c(NC(=O)Nc3ccc(Cl)c(Cl)c3)n1)CCCC2 | 4.347
29 | Cc1nc(COC[C@H]2CC[C@H]3[C@H](CCN3c3ncccn3)O2)cs1.O=C(O)C(F)(F)F | -1.05
30 | CNC(=O)[C@@H]1C[C@@H](NC(=O)c2ccc(OC)o2)CN1Cc1sccc1C | 3.708
31 | Cc1cc(C(=O)N[C@H]2CC[C@@]3(CCC(=O)N3)CC2)no1 | -22.87
32 | CN1CC=C(CCN(C)C(=O)CCc2ccccc2)CC1 | 90.24
33 | COc1ccc(CNC(=O)c2ccc(Br)cn2)cc1 | -6.814
34 | COCC(C)NCc1nc(-c2ccc(C)cc2)c(-c2ccccn2)[nH]1 (stereo not drawn) | 22.14
35 | Cc1cc(C(=O)N2C[C@@H]3[C@@H](CN(C)CCc4ccccn4)[C@@H]3C2)c(C)o1 | -1.529
36 | CCCS(=O)(=O)N1CCC(NCc2c(C)nn(C)c2OC)CC1 | -2.561
37 | CN(Cc1ccccc1)c1ncccc1CNC1CCSCC1 | -9.19
38 | CC(C)Nc1nc2c(c(NC3CC3)n1)CN(C(=O)Cc1ccsc1)CC2 | -13.92
39 | CC(C)(C)OC(=O)NCC(=O)NCc1ccc(Cl)s1 | 16.63
40 | COc1ccc2c(c1)C(=O)N(C)C1(CCN(CC3CC3)CC1)N2 | -12.56
41 | O=C(Oc1ccccc1)N1CCC(CNS(=O)(=O)c2cccnc2)CC1 | 12.7
42 | c1cc(C2CCN(c3cnccn3)CC2)ncn1 | 111.8
43 | COc1cccc2c(=O)n(Cc3cc(C4CC4)[nH]n3)cnc12 | 104.8
44 | COCCCn1ccc(NC(=O)NCCCn2ccnc2)n1 | 5.848
45 | COc1ccccc1CC(=O)NC(CC(=O)O)c1ccc(C)cc1 (stereo not drawn) | -6.3
46 | O=C(Cc1ccc(S(=O)(=O)C(F)F)cc1)N1CCC1 | -8.484
47 | N#Cc1c(C2CC2)cc(-c2ccc(O)cc2)nc1N | -0.3878
48 | c1cnc(N2CCc3onc(CN4CCCC4)c3C2)cn1 | 88.59
49 | O=C(CCn1cccc1)N1CCc2[nH]nc(COc3ccccc3)c2C1 | 87.66
50 | CCOC(=O)NC(CNC(=O)CCc1ccccn1)CC(C)C (stereo not drawn) | -10.22
51 | O=C(NC[C@H]1OC[C@@H](NC2CCC(F)(F)CC2)[C@@H]1O)C1CC1 | -11.71
52 | CN(CCCO)Cc1cc(Cl)ccc1OCC(O)CN1CCCCCC1 (stereo not drawn) | 86.94
53 | CSc1ccc(-c2nc(CN3CCC(C(N)=O)CC3)c(C)o2)cc1 | 12.72
